# Assay results as given in ChEMBL document CHEMBL3988442, “University of Dundee, Small-Polar-MMV Screening Library” (2021).
# For some assays here: Entries with a potency or affinity are not part of this list.
# Key:
# Parameters in all cases: scale not given: direction of the effect not stated beside the values
# [1] = molecular target: Protein translocase subunit SecA (Escherichia coli (strain K12)) (UniProt P10408); experiment: Assay to Identify E. coli SecA ATPase Inhibitors; format: functional; settings: 30 µM
# [2] = molecular target: T1, Ubiquitin-activating enzyme e1, putative (Leishmania donovani (strain BPK282A1)) (UniProt E9BSI1); experiment: Leishmania donovani Ubiquitin Activating Enzyme (LdE1); format: functional; settings: 30 µM
# T1 sequence (whole entry): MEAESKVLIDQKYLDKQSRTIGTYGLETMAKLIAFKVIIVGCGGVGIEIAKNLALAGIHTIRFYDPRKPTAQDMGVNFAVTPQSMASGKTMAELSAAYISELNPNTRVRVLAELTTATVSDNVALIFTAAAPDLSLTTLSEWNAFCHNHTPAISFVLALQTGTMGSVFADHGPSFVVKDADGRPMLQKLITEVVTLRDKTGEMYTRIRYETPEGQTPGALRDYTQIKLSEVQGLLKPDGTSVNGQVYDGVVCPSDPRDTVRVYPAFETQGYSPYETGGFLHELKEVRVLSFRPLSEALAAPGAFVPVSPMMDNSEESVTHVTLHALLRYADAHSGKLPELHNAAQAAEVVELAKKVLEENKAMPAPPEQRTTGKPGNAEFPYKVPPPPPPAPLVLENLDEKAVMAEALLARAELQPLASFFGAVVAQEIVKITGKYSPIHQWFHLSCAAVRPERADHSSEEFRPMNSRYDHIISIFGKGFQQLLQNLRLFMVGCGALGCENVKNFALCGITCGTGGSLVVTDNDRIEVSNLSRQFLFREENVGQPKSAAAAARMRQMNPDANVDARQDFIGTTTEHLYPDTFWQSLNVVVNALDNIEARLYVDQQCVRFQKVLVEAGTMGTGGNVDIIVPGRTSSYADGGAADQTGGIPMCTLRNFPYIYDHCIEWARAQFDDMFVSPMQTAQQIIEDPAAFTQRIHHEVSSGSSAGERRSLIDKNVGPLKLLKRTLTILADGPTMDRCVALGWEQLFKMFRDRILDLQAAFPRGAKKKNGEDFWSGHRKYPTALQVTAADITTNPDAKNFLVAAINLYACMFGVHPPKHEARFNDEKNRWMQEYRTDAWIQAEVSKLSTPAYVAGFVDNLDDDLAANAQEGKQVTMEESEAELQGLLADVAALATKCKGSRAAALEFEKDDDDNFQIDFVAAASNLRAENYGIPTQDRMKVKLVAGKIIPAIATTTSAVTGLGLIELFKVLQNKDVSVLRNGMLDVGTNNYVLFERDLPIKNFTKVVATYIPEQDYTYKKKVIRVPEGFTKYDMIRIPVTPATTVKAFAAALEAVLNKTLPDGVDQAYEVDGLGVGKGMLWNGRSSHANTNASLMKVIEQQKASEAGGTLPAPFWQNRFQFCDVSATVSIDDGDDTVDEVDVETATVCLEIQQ
# [3] = molecular target: AMP-activated protein kinase, AMPK (Homo sapiens) (UniProt P54646+O43741+P54619+Q9UGJ0+Q9Y478+Q13131+Q9UGI9); experiment: AMP-dependent Kinase enzyme assay. An in vitro enzyme assay that detects ADP turnover that is directly proportional to AMPK activity. This uses naive AMPK that is activated during the assay with MK-8722; format: functional; settings: 30 µM
# [4] = molecular target: Sialic acid-binding Ig-like lectin 9 (Homo sapiens) (UniProt Q9Y336); experiment: Hs-Siglec9 ALPHAscreen SOP 20170721; settings: 10 µM
# Trypanosoma cruzi = experiment: Trypanosoma cruzi phosphomannomutase and mannose-1-phosphate guanylyltransferase assay; format: functional; settings: 10 µM
# [5] = molecular target: T2, Arginase-2, mitochondrial (Homo sapiens) (UniProt P78540); experiment: in vitro enzyme assay to detect the production of urea directly proportional to the activity of Arginase II; format: functional; settings: 33.3 µM; note: in the data most compounds retested in dose-response had high values
# T2 sequence (whole entry): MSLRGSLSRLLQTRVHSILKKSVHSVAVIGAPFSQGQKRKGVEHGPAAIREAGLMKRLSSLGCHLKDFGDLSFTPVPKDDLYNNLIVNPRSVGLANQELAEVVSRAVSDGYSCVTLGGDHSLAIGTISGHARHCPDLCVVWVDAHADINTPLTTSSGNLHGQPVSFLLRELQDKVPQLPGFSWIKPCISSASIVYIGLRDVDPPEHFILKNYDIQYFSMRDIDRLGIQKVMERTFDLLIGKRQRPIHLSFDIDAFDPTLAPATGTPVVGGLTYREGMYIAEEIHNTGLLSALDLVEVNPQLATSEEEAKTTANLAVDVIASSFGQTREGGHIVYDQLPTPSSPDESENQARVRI
# [6] = molecular target: T3, Proteasome subunit beta (Trypanosoma cruzi) (UniProt O96673); experiment: Trypanosoma cruzi proteasome chymotrypsin-like activity (TcProtChymo) assay.; note: in the data most compounds retested in dose-response had high values; format: functional; settings: 9.37 µM
# T3 sequence (whole entry): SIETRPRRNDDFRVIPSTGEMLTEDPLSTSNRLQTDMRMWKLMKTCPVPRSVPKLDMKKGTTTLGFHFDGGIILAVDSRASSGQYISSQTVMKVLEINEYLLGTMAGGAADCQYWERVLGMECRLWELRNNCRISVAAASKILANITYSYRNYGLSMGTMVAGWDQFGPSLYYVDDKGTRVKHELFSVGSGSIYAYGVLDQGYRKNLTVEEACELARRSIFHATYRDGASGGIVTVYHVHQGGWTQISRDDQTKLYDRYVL
# Homo sapiens = species on record: Homo sapiens; experiment: To identify inhibition of the IFN signalling (Jak-Stat) pathway via expression of an eGFP reporter gene under the control of an IFN-stimulated response element (ISRE) containing MxA promoter.; format: functional; settings: 30 µM
# [7] = molecular target: T4, Tyrosyl-tRNA synthetase, putative (Trypanosoma cruzi (strain CL Brener)) (UniProt Q4DSP6); experiment: Trypanosoma cruzi tyrosyl tRNA synthetase (TcYRS) _High Tyrosine SOP; format: functional; settings: 30 µM; note: in the data most compounds retested in dose-response had high values
# T4 sequence (whole entry): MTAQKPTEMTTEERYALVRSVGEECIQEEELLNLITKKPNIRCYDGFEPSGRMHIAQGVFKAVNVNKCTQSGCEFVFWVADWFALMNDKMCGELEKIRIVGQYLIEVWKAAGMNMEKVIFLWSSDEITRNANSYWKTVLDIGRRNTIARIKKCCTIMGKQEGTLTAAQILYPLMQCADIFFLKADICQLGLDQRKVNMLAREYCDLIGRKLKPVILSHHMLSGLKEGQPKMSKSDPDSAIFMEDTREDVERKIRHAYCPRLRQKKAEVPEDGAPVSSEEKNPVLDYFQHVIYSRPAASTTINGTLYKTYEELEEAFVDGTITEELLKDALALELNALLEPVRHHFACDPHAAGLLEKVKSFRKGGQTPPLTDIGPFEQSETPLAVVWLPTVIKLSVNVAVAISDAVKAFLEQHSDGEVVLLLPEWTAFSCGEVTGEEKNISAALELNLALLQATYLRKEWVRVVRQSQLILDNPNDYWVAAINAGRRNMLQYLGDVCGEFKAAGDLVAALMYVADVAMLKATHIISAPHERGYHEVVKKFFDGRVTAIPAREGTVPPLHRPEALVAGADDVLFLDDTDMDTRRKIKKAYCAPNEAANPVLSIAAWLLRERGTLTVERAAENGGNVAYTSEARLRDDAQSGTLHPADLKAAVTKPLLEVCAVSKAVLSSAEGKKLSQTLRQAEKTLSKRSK
# [8] = molecular target: T4, Tyrosyl-tRNA synthetase, putative (Trypanosoma cruzi (strain CL Brener)); experiment: Trypanosoma cruzi tyrosyl tRNA synthetase (TcYRS) SOP; format: functional; settings: 30 µM
# [9] = molecular target: Chromo domain-containing protein 1 (Saccharomyces cerevisiae (strain ATCC 204508 / S288c) (Baker's yeast)) (UniProt P32657); experiment: ScCHD-1 Enzyme Inhibition Assay; format: functional; settings: 30 µM; note: in the data most compounds retested in dose-response had high values
# Sequence of Chromo domain-containing protein 1 (Saccharomyces cerevisiae (strain ATCC 204508 / S288c) (Baker's yeast)) (P32657 whole entry, the tested form may be a part): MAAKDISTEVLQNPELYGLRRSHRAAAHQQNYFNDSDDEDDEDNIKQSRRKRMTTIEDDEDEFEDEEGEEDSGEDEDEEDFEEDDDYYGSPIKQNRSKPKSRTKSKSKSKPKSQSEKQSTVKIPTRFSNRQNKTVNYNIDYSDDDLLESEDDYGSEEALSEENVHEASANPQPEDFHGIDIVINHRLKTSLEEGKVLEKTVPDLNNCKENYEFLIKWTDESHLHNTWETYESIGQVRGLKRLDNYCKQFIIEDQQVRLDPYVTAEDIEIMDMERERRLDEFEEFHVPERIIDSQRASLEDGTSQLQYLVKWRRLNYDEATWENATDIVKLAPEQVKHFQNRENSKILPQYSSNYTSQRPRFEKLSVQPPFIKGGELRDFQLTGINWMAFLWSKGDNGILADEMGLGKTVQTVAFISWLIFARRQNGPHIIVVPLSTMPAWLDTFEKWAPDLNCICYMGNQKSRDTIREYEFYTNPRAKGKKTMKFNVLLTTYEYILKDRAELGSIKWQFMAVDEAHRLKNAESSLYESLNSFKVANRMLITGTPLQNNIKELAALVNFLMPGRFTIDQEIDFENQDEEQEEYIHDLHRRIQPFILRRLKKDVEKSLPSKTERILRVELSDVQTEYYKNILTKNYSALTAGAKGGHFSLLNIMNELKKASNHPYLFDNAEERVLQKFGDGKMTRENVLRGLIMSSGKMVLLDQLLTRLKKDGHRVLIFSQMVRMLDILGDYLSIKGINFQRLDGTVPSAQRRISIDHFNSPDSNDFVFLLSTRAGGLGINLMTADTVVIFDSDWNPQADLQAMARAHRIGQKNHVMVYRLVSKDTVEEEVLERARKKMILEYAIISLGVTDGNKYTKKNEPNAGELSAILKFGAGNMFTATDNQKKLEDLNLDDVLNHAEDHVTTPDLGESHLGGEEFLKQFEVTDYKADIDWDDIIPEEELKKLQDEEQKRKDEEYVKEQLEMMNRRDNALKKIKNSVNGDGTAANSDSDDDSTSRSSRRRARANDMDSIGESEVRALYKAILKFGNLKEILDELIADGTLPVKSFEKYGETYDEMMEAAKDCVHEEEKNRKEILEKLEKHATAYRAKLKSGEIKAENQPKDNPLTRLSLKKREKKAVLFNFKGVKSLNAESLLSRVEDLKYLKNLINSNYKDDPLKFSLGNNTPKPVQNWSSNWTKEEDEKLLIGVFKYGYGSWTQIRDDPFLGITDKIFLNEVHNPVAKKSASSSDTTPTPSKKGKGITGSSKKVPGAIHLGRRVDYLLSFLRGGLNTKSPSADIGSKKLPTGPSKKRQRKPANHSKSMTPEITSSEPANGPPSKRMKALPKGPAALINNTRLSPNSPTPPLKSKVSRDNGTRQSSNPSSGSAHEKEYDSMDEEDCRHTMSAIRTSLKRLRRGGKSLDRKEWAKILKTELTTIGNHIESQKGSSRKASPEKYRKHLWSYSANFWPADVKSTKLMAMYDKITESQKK
# Sequence of Protein translocase subunit SecA (Escherichia coli (strain K12)) (P10408 whole entry): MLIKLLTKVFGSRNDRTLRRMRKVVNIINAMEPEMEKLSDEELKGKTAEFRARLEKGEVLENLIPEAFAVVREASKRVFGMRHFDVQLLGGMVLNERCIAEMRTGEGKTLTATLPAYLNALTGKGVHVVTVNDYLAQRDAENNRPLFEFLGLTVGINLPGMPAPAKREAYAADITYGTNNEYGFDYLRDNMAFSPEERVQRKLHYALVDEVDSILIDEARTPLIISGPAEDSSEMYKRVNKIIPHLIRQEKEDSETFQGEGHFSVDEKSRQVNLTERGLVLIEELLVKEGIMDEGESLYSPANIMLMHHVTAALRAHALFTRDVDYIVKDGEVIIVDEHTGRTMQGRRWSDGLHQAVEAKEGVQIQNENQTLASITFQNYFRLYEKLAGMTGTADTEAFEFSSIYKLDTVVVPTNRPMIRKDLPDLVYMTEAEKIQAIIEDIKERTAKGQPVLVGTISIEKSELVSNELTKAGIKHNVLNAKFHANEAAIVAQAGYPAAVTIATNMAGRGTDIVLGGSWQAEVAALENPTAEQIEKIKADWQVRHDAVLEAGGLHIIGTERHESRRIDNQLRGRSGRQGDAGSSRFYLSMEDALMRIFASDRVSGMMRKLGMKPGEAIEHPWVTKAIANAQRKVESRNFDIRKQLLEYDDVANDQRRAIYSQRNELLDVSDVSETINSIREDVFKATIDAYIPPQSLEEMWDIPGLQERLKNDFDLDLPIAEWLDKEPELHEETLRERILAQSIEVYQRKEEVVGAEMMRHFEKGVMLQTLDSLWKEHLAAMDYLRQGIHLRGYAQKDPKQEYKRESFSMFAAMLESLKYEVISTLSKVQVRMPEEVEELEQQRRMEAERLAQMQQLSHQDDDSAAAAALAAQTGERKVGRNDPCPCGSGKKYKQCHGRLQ
# Sequence of Sialic acid-binding Ig-like lectin 9 (Homo sapiens) (Q9Y336 whole entry): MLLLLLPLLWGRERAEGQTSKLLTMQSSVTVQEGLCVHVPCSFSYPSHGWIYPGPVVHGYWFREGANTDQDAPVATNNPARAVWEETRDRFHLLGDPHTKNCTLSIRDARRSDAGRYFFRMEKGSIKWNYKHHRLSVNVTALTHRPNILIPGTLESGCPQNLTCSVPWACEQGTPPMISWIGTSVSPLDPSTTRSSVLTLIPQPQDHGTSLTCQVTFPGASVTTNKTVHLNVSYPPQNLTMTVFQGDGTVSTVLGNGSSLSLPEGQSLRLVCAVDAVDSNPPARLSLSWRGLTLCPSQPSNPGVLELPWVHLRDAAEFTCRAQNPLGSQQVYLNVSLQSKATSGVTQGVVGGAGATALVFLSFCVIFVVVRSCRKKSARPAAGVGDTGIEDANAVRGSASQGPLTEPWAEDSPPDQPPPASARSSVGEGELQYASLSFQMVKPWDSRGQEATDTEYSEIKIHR
SMILES,Percent Effect [1] [%],Percent Effect [2] [%],Percent Effect [3] [%],Percent Effect [4] [%],Percent Effect (Trypanosoma cruzi) [%],Percent Effect [5] [%],Percent Effect [6] [%],Percent Effect (Homo sapiens) [%],Percent Effect [7] [%],Percent Effect [8] [%],Percent Effect [9] [%]
CC1CN(CC(=O)Nc2cccnc2)CCN1c1nccs1 (stereo not given),-0.157,2.7,-1.61,7.17,-0.464,3.14,1.26,27.8,1.98,-1.22,13.7
CC(C)c1nn(CC(=O)N2CCCCC2)c(=O)c2c1cnn2C(C)(C)C,-2.78,11,-3.21,-1.33,-4.31,0.455,16.5,17.3,2.15,12.5,-6.96
COc1ccc(C2=CCN(C(=O)C3CC(=O)N(C4CC4)C3)CC2)cc1 (stereo not given),-3.27,-5.26,2.62,-10.1,-2.15,2.16,1.61,19.9,2.46,-6.17,-1.27
Cc1noc2ncc(C(=O)N3CCCC3c3cnn(C)c3)cc12 (stereo not given),-1.99,2.53,-1.98,-2,-2.17,-3.42,3.52,12,-3.45,-1.27,-2.49
COC(CNC(=O)N1CCC(n2cncn2)CC1)c1ccccc1 (stereo not given),-0.684,-3.8,13.4,3.12,-1.13,1.94,0.686,0.165,2.08,2.53,-14.3
CCc1csc(CCNC(=O)C2CC(=O)N(C(C)C)C2)n1 (stereo not given),-2.98,15.6,-6.03,4.97,0.0983,-11,8.65,8.23,6.45,13.6,-1.5
CC1=Nc2c(c(=O)[nH]n2C2CCOCC2)C(c2cccc(Br)c2)S1 (stereo not given),-5.02,12,-9.43,-0.93,1.97,82.6,14.1,30.4,9.52,20.5,-11.4
O=C(CNC(=O)N1CCc2c([nH]c3ccc(Cl)cc23)C1)N1CCOCC1,-8.87,-4,11.7,-3.55,-2.55,-20.2,10.5,7.25,-3.17,-5.13,-12.6
COc1ccccc1CN1CC[C@]2(C[C@H](OC)CO2)C1,-4.71,9.33,3.5,4.02,-4.52,-12.5,15,-8.4,5.29,7.69,-5.98
COC(=O)c1sccc1S(=O)(=O)N1CCC(Oc2ncccc2Cl)CC1,-6.92,-8.22,18.7,1.08,4.9,-0.455,3.02,35.1,-19.4,-20,-1.89
